Test results reported in PubChem BioAssay AID1159580 (chemical genetic matrix, 2015).
Values joined by “and” are separate entries in the source; they are usually repeats but may differ in a detail not shown here. Equal values may be shown once. Among all 5,500 compounds or so, about 2,000 (36%) were called active. Not shown: some 18% with an inconclusive outcome. Rule as the data show it: active = normalized growth mostly below about 0.91 (no sharp cut-off); inconclusive = no clear call, values can overlap the other calls; inactive = mostly above about 0.92. This is one part of the list.

Test: chemical genetic growth profiling, strain panel (AID 1159580);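 also: tested at 20 µM; growth read once vehicle control cultures reached saturation at 30 °C; 1 = growth at the plate median or of vehicle wells; lower values mean less growth of the strain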
Conditions: S. cerevisiae deletion strains, growth OD

Measured: normalized growth

CN1CCN2c3ccccc3Cc3ccccc3C2C1 (stereo unspecified)
inactive: locus YAL013W, strain DEP1, active compounds read low 1.01 and 0.984 | locus YAL021C, strain ccr4, active compounds read low 0.97 | locus YAL026C, strain drs2, active compounds read low 0.999 | locus YAL030W, strain snc1, active compounds read low 1 | locus YAL040C, strain CLN3, active compounds read low 1.01 | locus YBL061C, strain skt5, active compounds read low 0.998 | locus YBR009C, strain hhf1, active compounds read low 0.987 | locus YBR021W, strain FUR4, active compounds read low 0.992 | locus YBR023C, strain chs3, active compounds read low 0.994 | locus YBR171W, strain sec66, active compounds read low 1.02 | locus YBR229C, strain ROT2, active compounds read low 1.01 | locus YBR231C, strain swc5, active compounds read low 0.996 | locus YBR279W, strain paf1, active compounds read low 1 | locus YCL011C, strain gbp2, active compounds read low 1 | locus YCL016C, strain dcc1, active compounds read low 0.994 | locus YCL029C, strain bik1, active compounds read low 0.99 | locus YCL061C, strain MRC1 (second series), active compounds read low 0.995 | locus YCL061C, strain MRC1, active compounds read low 0.999 | locus YCL069W, strain vba3, active compounds read low 0.998 | locus YCR088W, strain abp1, active compounds read low 1 | locus YDL005C, strain med2, active compounds read low 1.01 | locus YDL035C, strain GPR1, active compounds read low 1.03 | locus YDL040C, strain nat1, active compounds read low 1 | locus YDL074C, strain BRE1, active compounds read low 1.03 | locus YDL101C, strain DUN1, active compounds read low 1.02 | locus YDL134C, strain PPH21, active compounds read low 1.01 | locus YDL185W, strain tfp1, active compounds read low 0.982 | locus YDL192W, strain arf1, active compounds read low 0.989 | locus YDR001C, strain nth1, active compounds read low 1.01 | locus YDR069C, strain doa4, active compounds read low 0.986 | locus YDR101C, strain arx1, active compounds read low 0.985 | locus YDR137W, strain rgp1, active compounds read low 1.01 | locus YDR150W, strain NUM1, active compounds read low 1.01 and 0.988 | locus YDR159W, strain sac3, active compounds read low 0.988 | locus YDR162C, strain NBP2, active compounds read low 1.05 | locus YDR195W, strain ref2 0.972 | locus YDR297W, strain sur2, active compounds read low 1.01 | locus YDR318W, strain mcm21, active compounds read low 0.979 | locus YDR334W, strain swr1, active compounds read low 1 | locus YDR335W, strain msn5, active compounds read low 1 | locus YDR363W, strain ESC2, active compounds read low 0.983 | locus YDR388W, active compounds read low 0.99 | locus YDR392W, strain spt3, active compounds read low 0.881 | locus YDR502C, strain sam2, active compounds read low 0.982 | locus YEL003W, strain gim4, active compounds read low 0.997 | locus YEL037C, strain rad23, active compounds read low 1 | locus YEL061C, strain CIN8 (second series), active compounds read low 1.01 | locus YEL061C, strain CIN8, active compounds read low 1.01 | locus YER002W, strain NOP16, active compounds read low 0.998 | locus YER015W, strain faa2, active compounds read low 1 | locus YER016W, strain bim1, active compounds read low 0.991 | locus YER110C, active compounds read low 0.985 | locus YER111C, strain swi4, active compounds read low 0.993 | locus YER155C, strain BEM2 (second series), active compounds read low 0.978 | locus YER155C, strain BEM2, active compounds read low 1.01 | locus YER167W, strain BCK2, active compounds read low 1.02 | locus YFR010W, strain ubp6, active compounds read low 1.01 | locus YGL078C, strain dbp3, active compounds read low 0.981 | locus YGL086W, strain mad1, active compounds read low 0.988 | locus YGL167C, strain pmr1, active compounds read low 1 | locus YGL173C, strain kem1, active compounds read low 1.01 | locus YGL227W, strain vid30, active compounds read low 1.01 | locus YGL240W, strain doc1, active compounds read low 0.979 | locus YGL248W, strain PDE1, active compounds read low 1.01 | locus YGL253W, strain hxk2, active compounds read low 1.01 | locus YGR078C, strain PAC10, active compounds read low 1.03 and 1.01 | locus YGR135W, strain pre9, active compounds read low 0.977 | locus YGR229C, strain SMI1, active compounds read low 1.01 and 0.95 | locus YGR252W, strain gcn5, active compounds read low 0.964 | locus YHR013C, strain ard1, active compounds read low 0.939 | locus YHR027C, strain rpn1, active compounds read low 1 | locus YHR030C, strain SLT2, active compounds read low 1.01 and 0.992 | locus YHR079C, strain IRE1 (second series), active compounds read low 0.987 | locus YHR079C, strain IRE1, active compounds read low 0.987 | locus YHR094C, strain hxt1, active compounds read low 0.989 | locus YHR129C, strain ARP1, active compounds read low 1.01 | locus YHR142W, strain chs7, active compounds read low 0.997 | locus YHR200W, strain rpn10, active compounds read low 0.995 | locus YIL066C, strain RNR3, active compounds read low 1.02 | locus YIL073C, strain SPO22, active compounds read low 1.01 | locus YIL125W, strain kgd1, active compounds read low 0.989 | locus YIR030C, strain dcg1, active compounds read low 0.984 | locus YJL092W, strain hpr5, active compounds read low 1 | locus YJL095W, strain BCK1 (second series), active compounds read low 0.999 | locus YJL095W, strain BCK1, active compounds read low 1.01 and 0.988 | locus YJL115W, strain asf1, active compounds read low 1 | locus YJL129C, strain trk1, active compounds read low 0.99 | locus YJL134W, strain LCB3, active compounds read low 1.01 | locus YJL154C, strain vps35, active compounds read low 1 | locus YJL164C, strain tpk1, active compounds read low 0.978 | locus YJL166W, strain qcr8, active compounds read low 0.987 | locus YJL168C, strain set2, active compounds read low 0.991 | locus YJL187C, strain SWE1 (second series), active compounds read low 1.01 | locus YJL187C, strain SWE1, active compounds read low 1 | locus YJR043C, strain POL32, active compounds read low 1 | locus YJR066W, strain TOR1, active compounds read low 0.932
